# Measured values: PubChem BioAssay (Tox21)
# Results filed as inconclusive are left out. Unmarked numbers belong to inactive results. Calls follow the shape of the dose curve; as a rule, active = well fitted activation curve with a large enough effect in the signal ratio in the repeat runs (not every such curve was filed as active); inconclusive = weak or mixed curves, or effect the other way; inactive = flat fitted curve, though single readings scatter; the % refers to the signal ratio.
# Molecular target: Estrogen receptor beta (Homo sapiens) (UniProt Q92731)
# Sequence (Q92731 whole entry, looked up): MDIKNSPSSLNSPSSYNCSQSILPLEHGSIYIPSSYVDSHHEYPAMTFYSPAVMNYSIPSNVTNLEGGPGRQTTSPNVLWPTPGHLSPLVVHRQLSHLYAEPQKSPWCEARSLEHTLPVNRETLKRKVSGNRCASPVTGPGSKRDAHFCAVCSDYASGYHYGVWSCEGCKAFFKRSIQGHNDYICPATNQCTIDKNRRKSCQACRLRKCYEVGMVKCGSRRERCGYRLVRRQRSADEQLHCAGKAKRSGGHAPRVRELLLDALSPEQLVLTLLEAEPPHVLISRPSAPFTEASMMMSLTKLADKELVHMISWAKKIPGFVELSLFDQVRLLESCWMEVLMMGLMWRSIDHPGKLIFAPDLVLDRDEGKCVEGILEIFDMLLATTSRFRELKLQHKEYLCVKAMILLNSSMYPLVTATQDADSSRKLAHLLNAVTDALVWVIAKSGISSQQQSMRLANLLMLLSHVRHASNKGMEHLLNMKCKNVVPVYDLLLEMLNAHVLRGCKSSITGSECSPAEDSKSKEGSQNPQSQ
# Experiment: qHTS assay to identify small molecule agonists of the estrogen receptor beta (ER-beta) signaling pathway (AID 1259377)
# Conditions: ER-beta-UAS-bla HEK293T, beta-lactamase FRET ratio, 16 h; series mostly up to 92.4 µM; activation: at the top concentration
# How it was run: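 ER-beta-UAS-bla HEK293T cells in medium with 2% charcoal-stripped FBS were exposed to compounds for 16 h at 37C. Beta-lactamase reporter activity was read as fluorescence after 2 h with LiveBLAzer B/G FRET substrate at room temperature.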
# % is scaled to controls: 0 for no effect and ±100 for the full control effect.
row,Structure (SMILES),activation
1,CC1(O)CSC(C)(O)CS1 (stereo not drawn),9.18%
2,CCOC(=O)C1CC(=O)C(=C(O)C2CC2)C(=O)C1 (stereo not drawn),0.582%
3,Cc1ccc([N+](=O)[O-])cc1Cl,-1.22%
4,O=C(CCCl)NCc1ccccc1,6.62% [at 42.5 µM]
5,Cc1ccc(C)c(N)c1,1.79%
6,CCc1cc2cc(OC)c(OC)cc2c(Cc2ccccc2)n1,0.294% [at 42.5 µM]
7,NS(=O)(=O)c1cc(-c2nn[nH]n2)c(NCc2cccs2)cc1Cl,-0.115% [at 42.5 µM]
8,Cc1ccc([N+](=O)[O-])c(N)c1,-0.452%
9,CN(C)C(=O)NC1(c2ccccc2)CCN(CCC[C@]2(c3ccc(Cl)c(Cl)c3)CCCN(C(=O)c3ccccc3)C2)CC1,-0.37% [at 19 µM]
10,CC1=C2[C@H](/C=C(\C)C(=O)O)CC[C@@H](C)[C@H]2CC1,-5.39%
11,COC(=O)N[C@H](C(=O)N[C@@H](Cc1ccccc1)[C@@H](O)CN(Cc1ccc(-c2ccccn2)cc1)NC(=O)[C@@H](NC(=O)OC)C(C)(C)C)C(C)(C)C,0.594% [at 42.5 µM]
12,O=c1oc2c(O)c(O)cc3c(=O)oc4c(O)c(O)cc1c4c23,0.261% [at 19 µM]
13,CCCCCOc1ccc(C2SC(=O)NC2=O)cc1OCC (stereo not drawn),-4.95% [at 42.5 µM]
14,C=CCCC=C,4.52%
15,C=CCCCCCCCCO,2.05%
16,O=c1[nH]c(=O)n([C@H]2C[C@H](O)[C@@H](CO)O2)cc1C(F)(F)F,-1.1% [at 42.5 µM]
17,FC(F)(F)C(Cl)(Cl)Cl,1.95%
18,CC1=CC(=O)CC(C)(C)C1=O,-0.372%
19,O=S(=O)(O)C(F)(F)F,0.404%

row,Structure (SMILES),activation
1,Cc1c(-c2ccccc2)oc2c(C(=O)OCCN3CCCCC3)cccc2c1=O,-0.365% [at 42.5 µM]
2,CCN(CC)CC1CCCCN1CC(=O)N1c2ccccc2C(=O)Nc2cccnc21 (stereo not drawn),1.27% [at 42.5 µM]
3,Cc1cc(S(=O)(=O)O)c(N)cc1Cl,1.2%
4,CC(C)O,2.51%
5,CCC1(C)NC(=O)NC1=O (stereo not drawn),0.0221%
6,Cc1cn([C@@H]2O[C@H](CO)[C@@H](O)[C@@H]2F)c(=O)[nH]c1=O,0.523% [at 42.5 µM]
7,CC[C@H]1CC[C@H](NCc2cc3c(cc2OC)[C@H]2C[C@H]2C(=O)N3C)[C@H](c2ccccc2)N1,-3.45%
8,CCCCC(CC)COC(=O)COc1cc(Cl)c(Cl)cc1Cl (stereo not drawn),7.73%
9,O=C(O)c1ccccc1Nc1cc(Cl)ccc1C(=O)O,0.616% [at 19 µM]
10,COC(=O)/C=C(/C)N,1.35% [at 42.5 µM]
11,CCCCCCn1c(=O)c2c(ncn2C)n(C)c1=O,0.214% [at 42.5 µM]
12,COc1cc(N)c(Cl)cc1C(=O)NC1CCN(Cc2ccccc2)CC1,-3.58% [at 42.5 µM]
13,Cc1ncc(CO)c(CN)c1O,0.223% [at 42.5 µM]
14,O=CCCc1ccccc1,2.92%
15,O=C1Nc2ccc([N+](=O)[O-])cc2C1=O,-5.38%
16,CCCCCCCCCC#N,-0.274%
17,COc1ccccc1N1CCN(CCCNc2cc(=O)n(C)c(=O)n2C)CC1,-0.898% [at 42.5 µM]
18,CC(Oc1c(Cl)cccc1Cl)C1=NCCN1 (stereo not drawn),1.16% [at 42.5 µM]
19,CCCCCCCCOC(=O)CCCCCCCCC(=O)OCCCCCCCC,0.433%
